NALP1 yeast inh: NALP1 inflammasome inhibitors in reconstituted yeast, colorimetric, S. cerevisiae, triplicate retest | inhibition, % at 10 µM | AID 2071, 2009 | actives 0.61% (n = 280,000) | S. cerevisiae NALP1/ASC/caspase-1 growth, X-gal OD620, 72 h; in the data active = inhibition mostly above about 24%, no sharp cut-off; inactive = mostly below about 32%
tim10-1 inh: growth inhibitors of tim10-1 mutant yeast, primary screen, luminescence, uHTS. S. cerevisiae tim10-1 ts strain growth, BacTiter-Glo, 24 h. inhibition, % at 20 µM. actives 2.2% (n = 330,000). AID 463190, 2010;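 active = inhibition of at least 40%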;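 also: mutant grown at 25 °C; 0% = DMSO wells with yeast and 100% = wells holding no yeast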
NLRP3 yeast inh: NALP3 inflammasome inhibitors in reconstituted yeast, primary screen, luminescence, uHTS; actives 0.39% (n = 330,000); Yeast reconstituted NLRP3/ASC/caspase-1, beta-gal luminescence, 24 h; inhibition, % at 10 µM; AID 2825, 2010;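 active = inhibition of 50% or more; inactive = inhibition below 50%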;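 also: plate controls were induced DMSO wells for no effect and uninduced yeast grown without galactose for full effect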
tim23-1 inh: growth inhibitors of tim23-1 mutant yeast, primary screen, luminescence, uHTS | actives 1.3% (n = 330,000) | inhibition, % at 20 µM | AID 463212, 2010 | S. cerevisiae tim23-1 growth, BacTiter-Glo luminescence, 24 h;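 active = growth inhibition of the mutant yeast at or above 50%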;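 also: temperature-sensitive mutant grown at 25 °C; plate controls were DMSO-treated mutant yeast for no effect and medium wells lacking yeast for full effect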
TIM10 inh: growth inhibitors of isogenic TIM10 control yeast, primary screen, counter-screen for tim10-1 yeast inhibitor project, luminescence, uHTS; inhibition, % at 10 µM; actives 1.4% (n = 330,000); S. cerevisiae TIM10 strain growth, BacTiter-Glo luminescence, 24 h;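 active = inhibition of 40% or more at the single tested concentration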;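 also: wild-type TIM10 isogenic control strain grown at permissive 25 °C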
tim10-1 confirm: growth inhibitors of tim10-1 mutant yeast, confirmation, single concentration, luminescence, S. cerevisiae; shares compounds with tim10-1 inh; AID 463213, 2010; S. cerevisiae tim10-1 ts strain growth, BacTiter-Glo, 24 h; actives 56% (n = 7,400); inhibition, % at 20 µM;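 active = inhibition of yeast growth at or above a set limit in either of two repeat tests at 20 µM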;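 also: tim10-1 mutant grown at permissive 25 °C to find synthetic lethal compounds; 0% = DMSO yeast wells and 100% = medium wells without yeast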
tim10 confirm: growth inhibitors of wild-type TIM10 yeast, confirmation, counter-screen for tim10-1 synthetic lethality project, single concentration, luminescence, S. cerevisiae; S. cerevisiae tim10 strain growth, BacTiter-Glo luminescence, 24 h; shares compounds with TIM10 inh; inhibition, % at 10 µM; actives 63% (n = 4,600);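 active = inhibition of yeast growth at or above a set limit in either of two replicates at 10 µM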;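 also: this counterscreen used the strain with wild-type TIM10; 0% = yeast with DMSO and 100% = medium wells lacking yeast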
tim23-1 confirm: tim23-1 mutant yeast growth inhibitors, confirmation, luminescence, single concentration | shares compounds with tim23-1 inh | S. cerevisiae tim23-1 growth, BacTiter-Glo luminescence, 24 h | inhibition, % at 20 µM | actives 83% (n = 4,400) | AID 463218, 2010;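 active = inhibition above about 39% in either of two replicate wells at 20 µM, limit read from the data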;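 also: temperature-sensitive tim23-1 mutant grown at 25 °C; 0% = DMSO wells with yeast and 100% = medium wells without yeast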
Starred values were filed as active, the others as inactive. Compounds with a hit are over-represented: about 4.1% of the library has one in this group of screens.

Screening O=C(CCl)Nc1sccc1C(=O)c1ccccc1 returned tim10-1 inh 54*, NLRP3 yeast inh -4, tim23-1 inh 60*, TIM10 inh 47*, tim10-1 confirm 55*, tim10 confirm 52* and tim23-1 confirm 50*.
For COc1ccc(C(=O)OCn2nnc3ccccc3c2=O)cc1OC the results were NALP1 yeast inh 7, tim10-1 inh -23, NLRP3 yeast inh 30, tim23-1 inh -14 and TIM10 inh -4.
`N#C/C(=C\c1ccccc1Br)C(=O)NC1CC1` gave NALP1 yeast inh 5, tim10-1 inh 54*, NLRP3 yeast inh 21, tim23-1 inh 84*, TIM10 inh 67*, tim10-1 confirm 60*, tim10 confirm 83* and tim23-1 confirm 82*.
Screening O=C(N/N=C/c1ccco1)c1ccccc1OCc1ccccc1Cl returned NALP1 yeast inh 33, tim10-1 inh 44*, NLRP3 yeast inh 9, tim23-1 inh 51*, TIM10 inh 42*, tim10-1 confirm 41*, tim10 confirm 38* and tim23-1 confirm 48*.
For Cc1cccc(/C(N)=N/OC(=O)CCCc2ccccc2)c1 the results were NALP1 yeast inh 0, tim10-1 inh 61*, NLRP3 yeast inh 21, tim23-1 inh 59*, TIM10 inh 53*, tim10-1 confirm 57*, tim10 confirm 45* and tim23-1 confirm 59*.
Screening Cc1ccc(OCc2cc(C(=O)N3CCN(CC(=O)NC(C)C)CC3)no2)cn1 returned NALP1 yeast inh -7, tim10-1 inh 13, NLRP3 yeast inh 12, tim23-1 inh 5 and TIM10 inh -6.
Screening O=c1c(Cl)c(Cl)cnn1Cc1nnc(-c2ccccc2Br)o1 returned NALP1 yeast inh -6, tim10-1 inh 63*, NLRP3 yeast inh -22, tim23-1 inh 78*, TIM10 inh 44*, tim10-1 confirm 67*, tim10 confirm 50* and tim23-1 confirm 77*.
CCCCC(=O)NC(c1cccs1)c1cc(Cl)c2cccnc2c1O (stereo unspecified) was read as NALP1 yeast inh -1, tim10-1 inh 23, NLRP3 yeast inh 20, tim23-1 inh 44 and TIM10 inh 13.
C[C@H](NS(=O)(=O)c1c(Cl)cccc1Cl)C(=O)NNC(=O)COc1ccccc1F was read as tim10-1 inh 4, NLRP3 yeast inh 4, tim23-1 inh -7 and TIM10 inh -3.
CC1Cc2ccccc2N1C(=S)NC(=O)c1cccc(Br)c1 (stereo unspecified) was read as NALP1 yeast inh 11, tim10-1 inh 44*, NLRP3 yeast inh 10, tim23-1 inh 52*, TIM10 inh 59*, tim10-1 confirm 32*, tim10 confirm 5 and tim23-1 confirm 58*.
For O=C1Nc2ccccc2/C1=C\C(=O)c1ccccc1 the results were NALP1 yeast inh 20, tim10-1 inh 52*, NLRP3 yeast inh 28, tim23-1 inh 88*, TIM10 inh 82*, tim10-1 confirm 52*, tim10 confirm 93* and tim23-1 confirm -43.
For COc1ccc(/C=N/n2c(N)nc3ccccc32)cc1OC the results were NALP1 yeast inh -1, tim10-1 inh -7, NLRP3 yeast inh 17, tim23-1 inh -1 and TIM10 inh -4.
N#C/C(=C\c1cccc(O)c1)C(=O)N1CCCCC1 was read as NALP1 yeast inh -79, tim10-1 inh 36, NLRP3 yeast inh 20, tim23-1 inh 46 and TIM10 inh 25.
COc1ccc(C=O)cc1CSc1ncccc1C(=O)O was read as NALP1 yeast inh 8, tim10-1 inh -9, NLRP3 yeast inh 1, tim23-1 inh 5 and TIM10 inh 13.
`Cc1cccc(N=Cc2cc(Br)cc(Cl)c2O)c1` gave NALP1 yeast inh 18, tim10-1 inh 50*, NLRP3 yeast inh 12, tim23-1 inh 73*, TIM10 inh 33, tim10-1 confirm 16 and tim23-1 confirm 84*.
Screening S=c1[nH]nc(COc2ccc(Cl)cc2)n1Cc1ccccc1 returned NALP1 yeast inh 0, tim10-1 inh 14, NLRP3 yeast inh 15, tim23-1 inh 3 and TIM10 inh 26.
Cc1nc2ccccc2n1/N=C/c1ccc([N+](=O)[O-])s1 was read as NALP1 yeast inh 38, tim10-1 inh 76*, NLRP3 yeast inh 13, tim23-1 inh 55*, TIM10 inh 62*, tim10-1 confirm 30, tim10 confirm -8 and tim23-1 confirm 63*.
For CCCCNC(=O)Nc1nc2ccc(CC)cc2s1 the results were NALP1 yeast inh 7, tim10-1 inh 35, NLRP3 yeast inh 18, tim23-1 inh 28, TIM10 inh 40 and tim10 confirm 30.
Cc1cc(N)n2ncc(-c3ccc(Cl)cc3)c2n1 was read as NALP1 yeast inh -5, tim10-1 inh 53*, NLRP3 yeast inh 28, tim23-1 inh 71*, TIM10 inh 22, tim10-1 confirm 41* and tim23-1 confirm 21*.
COc1ccc(N2CCN(C(=O)c3cc(-c4cc(OC)ccc4OC)nc4ccccc34)CC2)cc1 was read as NALP1 yeast inh 3, tim10-1 inh 32, NLRP3 yeast inh 4, tim23-1 inh 21 and TIM10 inh 14.
Screening O=C(O)c1ccc(Sc2nnnn2-c2ccccc2)c([N+](=O)[O-])c1 returned NALP1 yeast inh 14, tim10-1 inh 14, NLRP3 yeast inh 11, tim23-1 inh 18 and TIM10 inh -16.
`O=C(Nc1cccc(-c2nnc(-c3ccccc3)o2)c1)C1CC1` gave NALP1 yeast inh 12, tim10-1 inh 41*, NLRP3 yeast inh 24, tim23-1 inh 60*, TIM10 inh 27, tim10-1 confirm 20 and tim23-1 confirm 76*.
Screening O=[N+]([O-])c1cc(NCCO)c(N2CCCCCC2)c2nonc12 returned NALP1 yeast inh 2, tim10-1 inh 15, NLRP3 yeast inh 14, tim23-1 inh 2 and TIM10 inh 14.
